From PubChem BioAssay (NCATS)
Records with an inconclusive call do not appear. Values without a mark were called inactive. Activity calls are given as the source filed them. Calls follow the shape of the dose curve; as a rule, active = well fitted inhibition curve with a large enough effect; inconclusive = small, poorly fitted or top-dose-only effect; inactive = no such curve, though single readings can be large or run the other way.

test: NS1 protein of Zika virus - qHTS assay to identify small molecule inhibitors in human HEK 293 cells (AID 1347053); settings: HEK293 ZIKV MR766 infection, NS1 TR-FRET, 24 h; series mostly up to 46.1 µM; activity change, negative = inhibition: at the top concentration; also: nearly all actives have a fitted effect of over 55% in size;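 as to activity change, negative = inhibition: plate controls were infected untreated cells for no effect and uninfected cells for full effect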
In short: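 HEK 293 cells, seeded 20 h at 37 C, were pretreated with compound 1 h, then infected with ZIKV MR766 (MOI = 0.5) for 24 h. NS1 was read by TR-FRET with two anti-NS1 antibodies, normalized to uninfected and infected wells.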
Potency is read from the fitted curve at half-maximal effect.

SMILES	Potency	activity change, negative = inhibition
CCCCC1C(=O)N(c2ccccc2)N(c2ccc(O)cc2)C1=O (configuration not stated)	3.98 µM (active)	–
COC(=O)Nc1nc2ccc(C(=O)C3CC3)cc2[nH]1	–	-1.1%
CC(C)(C)c1nnc(NS(=O)(=O)c2ccc(N)cc2)s1	–	-0.153%
Nc1ccn([C@@H]2O[C@H](CO)[C@@H](O)[C@@H]2O)c(=O)n1	–	25.1%
CCCC(=O)OC[C@@H](OC(=O)CCC)[C@@H](OC(=O)CCC)[C@H](Cn1c2nc(=O)[nH]c(=O)c-2nc2cc(C)c(C)cc21)OC(=O)CCC	–	21.5%
NC(=O)C(c1ccccc1)(c1ccccc1)[C@@H]1CCN(CCc2ccc3c(c2)CCO3)C1	–	1.07%
COC(=O)C1=C(C)NC(C)=C(C(=O)OCC(C)C)C1c1ccccc1[N+](=O)[O-] (configuration not stated)	–	3.59%
CCCCCCCCCCCCOCCO	–	2.17%
CC12C(=O)OC(=O)C1(C)C1CCC2O1 (configuration not stated)	3.98 µM (active)	–
O=Cc1ccc(O)c(O)c1O	–	4.88%
CCCCCCCC/C=C/C(=O)O	–	14.1%
CC1(C)S[C@@H]2[C@H](NC(=O)[C@H](N)c3ccccc3)C(=O)N2[C@H]1C(=O)O	–	-1.9%
Cc1c(C(=O)O)c(O)cc2c1C(=O)c1c(O)c([C@@H]3O[C@H](CO)[C@@H](O)[C@H](O)[C@H]3O)c(O)c(O)c1C2=O	–	29.9%
COc1ccnc2c1CCCCC2S(=O)c1nc2ccccc2[nH]1 (configuration not stated)	–	16.4%
C[N+]1(C)[C@@H]2CC(OC(=O)[C@H](CO)c3ccccc3)C[C@H]1[C@@H]1O[C@@H]12 (some centres not stated)	–	-10%
O=c1cc(-c2ccccc2)oc2ccccc12	–	1.95% [at 92.8 µM]
Clc1ccccc1-c1nc(-c2ccncc2)no1	–	4.96%
